Sampled rows, rich in hits. Any-hit rate of the full collection: about 1.6%.
Myeloid diff 2 = promotes myeloid progenitor differentiation. ER-HoxA9 myeloid progenitors, lysozyme-GFP differentiation, flow cytometry. calls only at 10 µM. 360,000 tested, 1% active;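 active = normalized GFP-positive differentiation at or above the plate's own cutoff, the solvent-only control mean plus 3 SD; inconclusive = no clear call, values can overlap the other calls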;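 note: cells exposed to compound for four days before flow analysis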
ABCB6 inh MLPCN = blocks the human ABCB6 transporter; Q9NP58; K562-ABCB6 porphyrin accumulation, flow cytometry, 1 h; hits give low values; fluorescence ratio to DMSO, % at 10 µM; 360,000 tested, 0.19% active;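 active = fluorescence ratio to DMSO below 75%, the collection mean minus 3 SD; inconclusive = too few cells collected in the well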;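 note: signal is porphyrin accumulated inside mitochondria; 100% equals median channel fluorescence of DMSO control wells; lower ratio means ABCB6 inhibition with less porphyrin fluorescence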
Target sequence (Q9NP58 whole entry, looked up): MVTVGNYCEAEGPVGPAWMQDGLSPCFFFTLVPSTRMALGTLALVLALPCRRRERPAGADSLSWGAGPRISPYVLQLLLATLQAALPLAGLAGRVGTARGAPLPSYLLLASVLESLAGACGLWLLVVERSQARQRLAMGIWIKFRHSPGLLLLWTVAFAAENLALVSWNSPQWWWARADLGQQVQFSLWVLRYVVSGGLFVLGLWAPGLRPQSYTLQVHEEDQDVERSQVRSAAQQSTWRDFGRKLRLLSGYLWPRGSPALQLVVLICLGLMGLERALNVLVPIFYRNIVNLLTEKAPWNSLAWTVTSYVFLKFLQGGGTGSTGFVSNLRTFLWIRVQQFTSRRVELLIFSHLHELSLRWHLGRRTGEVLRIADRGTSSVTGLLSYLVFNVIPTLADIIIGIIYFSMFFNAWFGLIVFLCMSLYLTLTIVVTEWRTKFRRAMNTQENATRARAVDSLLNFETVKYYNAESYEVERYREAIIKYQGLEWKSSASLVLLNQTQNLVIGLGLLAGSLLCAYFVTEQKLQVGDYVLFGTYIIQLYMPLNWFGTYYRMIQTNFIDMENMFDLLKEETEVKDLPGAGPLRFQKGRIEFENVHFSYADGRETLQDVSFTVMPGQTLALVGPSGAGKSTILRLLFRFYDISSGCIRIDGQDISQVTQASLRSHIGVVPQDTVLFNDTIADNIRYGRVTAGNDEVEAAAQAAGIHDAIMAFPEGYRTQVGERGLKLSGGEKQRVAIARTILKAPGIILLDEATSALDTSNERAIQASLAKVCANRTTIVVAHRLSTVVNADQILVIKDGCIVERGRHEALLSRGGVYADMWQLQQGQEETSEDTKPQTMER
RAD54 inh = RAD54 (human) branch migration inhibition; RAD54 Holliday junction branch migration, FAM/BHQ fluorescence; inhibition, % at 10.4 µM; 360,000 tested, 0.14% active; AID 602329;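 active = mean normalized replicate activity at least 40 and at least half of replicates scoring 40 or more; inconclusive = only one of the two criteria met; inactive = mean below 40 and under half of replicates reaching 40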;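 note: 0% = median of neutral control wells and 100% = median of positive control wells; inhibitors cause a drop in the FAM fluorescence signal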
N-glyco inh = N-linked glycosylation inhibition | reporter increase, % at 12.5 µM | AID 588692 | D54 ERlucT glycosylation luciferase reporter, 24 h; percent of 100 nM tunicamycin response | 360,000 tested, 0.23% active;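 active = mean luciferase reporter signal, scaled so untreated is 0 and the glycosylation-blocking control 100, at or above a set limit in every replicate; inconclusive = mean reaches the limit but not every replicate does; inactive = mean below the limit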;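 note: luciferase carries N-glycosylation sites so blocking glycosylation raises the light; 0% = median of neutral control wells and 100% = median of 100 nM tunicamycin wells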
Vif imaging = inhibitors of HIV Vif | 340,000 tested, 0.35% active | HEK293T cells, Vif self-association by quenched fluorescence, imaging, 24 h | inhibition, % at 7.49 µM; in the data active = inhibition above about 50%, passing the limit was not always enough; inconclusive = no clear call, values can overlap the other calls; inactive = below about 31%
* marks the source's active call; other numbers are inactive results; i = inactive; ? = inconclusive; · = no result given; + = active, no number.

SMILES	Myeloid diff 2	ABCB6 inh MLPCN	RAD54 inh	N-glyco inh	Vif imaging
COc1cc(C)c(S(=O)(=O)n2nnc3ccccc32)cc1C	i	95.0	-17.4	0.5	4.9
COC(=O)C1=C(C)N=C2SCCC(=O)N2C1c1cccs1 (stereo unspecified)	i	102.0	3.2	0.5	11.5
CCc1cc(=O)oc2cc(OCc3ccc(C(=O)O)o3)ccc12	+	132.0	-6.3	3.7	-11.4
COc1ccc2nc(C)cc(N/N=C/c3ccccc3)c2c1	·	107.0	29.6	-20.7	-12.9
CN1CCN(C(=O)C[C@H]2C[C@H]3c4cc(NC(=O)c5ccc6c(c5)OCO6)ccc4O[C@H]3[C@H](CO)O2)CC1	·	·	0.1	·	·
O=C(N/N=C/c1ccncc1)c1cccc(S(=O)(=O)Nc2ccc(Cl)cc2)c1	+	99.0	·	1.3	7.0
COc1ccccc1CNC(=O)CSc1ccc(Br)cc1	i	98.0	·	-3.2	0.7
Cc1ccc(Cc2c(-c3ccco3)nc3c(C)cc(Br)cn23)cc1	+	99.0	6.0	-2.6	·
COc1ccccc1S(=O)(=O)N[C@@H]1CC[C@H](CCNC(=O)C2CCCCC2)O[C@H]1CO	·	·	-9.9	·	·
COc1ccc(S(=O)(=O)Nc2ccc3c(c2)C(=O)N([C@@H](C)CO)C[C@H](C)[C@@H](CN(C)S(=O)(=O)c2cn(C)cn2)OCCCC[C@H](C)O3)cc1	·	·	8.6	·	·
COc1ccc2oc(=Nc3cc(F)ccc3F)c(C(N)=O)cc2c1	+	84.0	·	14.2	0.3
Cc1ccc(NC(=O)CCc2nnc3ccc(N4CCC5(CC4)OCCO5)nn23)nc1	?	104.0	2.1	1.8	-4.7
CC(C)n1cnc2c(N(C)c3ccccc3)nc(N(CCN(C)C)Cc3ccccc3)nc21	+	106.0	5.3	8.9	-20.0
CCNc1ccc(Br)cc(C(=O)/C=C/c2c(Cl)cccc2Cl)c1=O	+	165.0	-1.3	2.0	11.0
COc1cccc(S(=O)(=O)N[C@H]2CC[C@H](CCNC(=O)Cc3ccncc3)O[C@@H]2CO)c1	·	·	-9.8	·	·
C[C@@H]1CN([C@@H](C)CO)C(=O)Cc2cc(NC(=O)CCN3CCOCC3)ccc2O[C@@H]1CN(C)S(=O)(=O)c1ccc(F)cc1	·	·	-4.9	·	·
CCO[C@H]1OC(C(=O)N2CCCC2)=C[C@@H](c2ccc(C(F)(F)F)cc2)[C@@H]1CCCO	·	·	-5.5	·	·
COc1ccc(OC)c(Nc2cc3ccccc3c(=O)[nH]2)c1	i	106.0	1.0	32.6*	-1.8
CCN(CC)c1nc2c(c(=O)[nH]c(=O)n2C)n1Cc1ccccc1	i	104.0	-0.1	-0.6	10.3
Nc1c(C(=O)Nc2ccc(Cl)c(C(=O)O)c2)sc2nc3c(cc12)CCCC3	i	96.0	-16.9	-3.6	·
Nc1c(C(=O)Nc2ccc(S(=O)(=O)N3CCCC3)cc2)sc2nc3cc4c(cc3cc12)CCC4	+	147.0	·	17.8	·
Cc1cc(SCC(=O)N/N=C/c2ccc(O)c(O)c2O)c(C)cc1Br	+	103.0	-2.7	-4.9	-6.4
C[C@@H]1CN([C@H](C)CO)C(=O)c2cc(NC(=O)CCN3CCOCC3)ccc2O[C@H]1CN(C)S(C)(=O)=O	·	·	-0.9	·	·
COCCNc1nc2c(c(=O)n(Cc3cccc(Cl)c3)c(=O)n2C)n1C	+	358.0	9.7	-0.4	-13.4
CSc1nsc(/C=C/Nc2ccc(Cl)cc2)c1C#N	+	137.0	-3.2	1.2	-5.0
SMILES	Myeloid diff 2	ABCB6 inh MLPCN	RAD54 inh	N-glyco inh	Vif imaging
COc1ccc(OCC(=O)Nc2c3c(nn2C(C)(C)C)CS(=O)(=O)C3)cc1	+	98.0	-8.7	3.1	-1.0
Cc1[nH]c2ccccc2c1/C=N/NC(=O)c1cccc([N+](=O)[O-])c1	i	92.0	·	-1.9	12.6
CS(=O)(=O)NN1C(=O)c2ccccc2NC1c1ccccc1O (stereo unspecified)	i	98.0	2.4	2.9	-0.7
CCN(CC(=O)NCc1ccc(F)cc1)CC(=O)Nc1ccccc1-c1ccccc1	+	99.0	3.0	-3.9	-9.4
CC(C)C(=O)Nc1ccc2c(c1)C(=O)N(C)[C@@H]1CC[C@@H](CC(=O)NCC3CC3)O[C@@H]1CO2	·	·	8.6	·	·
Cc1ccc(S(=O)(=O)Nc2ccc3c(c2)C(=O)N([C@@H](C)CO)C[C@H](C)[C@H](CN(C)Cc2ccc(C(=O)O)cc2)OCCCC[C@H](C)O3)cc1	·	·	7.2	·	·
O=C(CN1C(=O)CC(c2ccccc2)=Nc2ccccc21)NCc1ccccc1	i	99.0	8.8	0.0	2.3
Cc1ccc(S(=O)(=O)N[C@@H](Cc2ccccc2)C(=O)N2CCC(C(=O)N[C@@H](CCC(N)=O)C(=O)O)CC2)cc1	i	91.0	0.3	0.5	59.0*
Cn1nnnc1Sc1ncnc2scc(-c3ccccc3Br)c12	+	94.0	-3.8	-3.5	4.6
C[C@H](O)C#Cc1ccc2c(c1)O[C@@H](CN(C)C(=O)C1CC1)[C@H](C)CN([C@@H](C)CO)S2(=O)=O	·	·	-6.5	·	·
C[C@H]1CN([C@@H](C)CO)C(=O)c2cc(NC(=O)CCC(F)(F)F)ccc2O[C@H]1CN(C)Cc1ccc(Oc2ccccc2)cc1	·	·	3.2	·	·
COc1ccccc1NS(=O)(=O)c1cc([N+](=O)[O-])ccc1N/N=C/c1c(C)[nH]c2ccccc12	+	925.0	16.8	-2.7	·
N/C(=N\OC(=O)/C=C/c1ccccc1)c1ccccc1	i	100.0	9.7	-8.2	·
O=C(Nc1ccc2c3c(cccc13)CC2)c1ccco1	+	151.0	-6.6	-1.5	0.2
O=C(Cn1ncc2c([nH]c3ccccc32)c1=O)Nc1ccc(CN2CCCCC2)cc1	+	97.0	-16.9	-4.0	3.4
C[C@@H]1CCCCO[C@@H](CN(C)C(=O)Cc2ccccc2)[C@H](C)CN([C@H](C)CO)C(=O)c2cc(NC(=O)CCC(F)(F)F)ccc2O1	·	·	-4.9	·	·
CC(C)(C)c1ccc(OCC(=O)Nc2ccncc2)c(Br)c1	i	96.0	-10.3	34.0*	-1.7
COc1ccc2nc(C)cc(NCc3ccc(F)cc3)c2c1	+	878.0	7.7	1.7	90.8*
COc1ccc(-n2ncc(Cl)c(Cl)c2=O)cc1	?	135.0	·	0.9	3.3
O=C(O)c1ccc2c3c(cccc13)C(=O)N(c1ccccc1)C2=O	i	107.0	-5.8	1.7	-4.9
Cc1ccc2sc(N3CCN(C(=O)c4ccc([N+](=O)[O-])o4)CC3)nc2c1C	i	100.0	3.4	8.6	2.2
O=C(CCCCCn1c(=S)[nH]c2ccc(N3CCOCC3)cc2c1=O)NCc1ccccc1Cl	i	93.0	4.8	-3.4	+
